Bioassay records as filed in PubChem BioAssay.
HPGD inh = HPGD (human) dehydrogenase inhibition; 150,000 compounds, 4.3% hits; Potency, µM, actives largely listed as inhibitors; purified HPGD, NADH fluorescence kinetic, PGE2 substrate; active = well fitted inhibition curve with a large enough effect, not every such curve was filed as active; inconclusive = small, poorly fitted or top-dose-only effect, or another doubt; inactive = no such curve, though single readings can be large or run the other way
Target sequence (P15428 whole entry, looked up): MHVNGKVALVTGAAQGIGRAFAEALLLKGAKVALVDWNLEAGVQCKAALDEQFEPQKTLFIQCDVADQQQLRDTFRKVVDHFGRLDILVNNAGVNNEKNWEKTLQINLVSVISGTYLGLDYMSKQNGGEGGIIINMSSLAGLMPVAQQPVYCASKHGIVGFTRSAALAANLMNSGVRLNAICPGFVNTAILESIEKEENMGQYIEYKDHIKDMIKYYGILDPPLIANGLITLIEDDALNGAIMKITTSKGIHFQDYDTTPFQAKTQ
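NADH formation kinetics: reaction with 30 uM PGE2 and 1 mM NAD+ (final), 20 nM enzyme, Tris-HCl pH 8 with Tween 20, after 15 min compound preincubation at room temperature. Fluorescence change, last versus first of five reads.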
GoLoco inh red = RGS12 GoLoco-Gai1 interaction inhibition. AID 880. Gai1:RGS12 GoLoco peptide FP, rhodamine, 10 min. Potency, µM (highest dose often 61.6 µM), usual class: inhibitors. 230,000 compounds, 0.44% hits; active = well fitted inhibition curve with a large enough effect, not every such curve was filed as active; inactive = no such curve, though single readings can be large or run the other way; also: nearly all actives have a fitted effect of over 30% in size
PNC assembly inh = inhibitors of perinucleolar compartment assembly. PC3M PTB-GFP, PNC prevalence imaging, 16 h; stronger effect = lower value. activity change (PNC), negative = inhibition, % at 10 µM. 140,000 compounds, 3.1% hits;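 active = readout at or below -70, meaning at least 70% loss of cells showing the perinucleolar compartment, a nuclear body marking cancer cells; inconclusive = readout between -30 and a set limit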
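Compounds are pinned in duplicate onto adhered PC3M cells stably expressing GFP-tagged PTB and incubated 16 h at 37 C. Cells are then fixed, nuclei stained with Hoechst, and PNC-positive cells counted.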
HttQ103 aggreg = reduces HttQ103-GFP aggregates in PC12 cells; PC12 HttQ103-GFP aggregates, Acumen cytometry, 40 h; Potency, µM (series often up to 46.1 µM), usual class: inhibitors; 220,000 compounds, 1.1% hits; also: nearly all actives have a fitted effect of over 60% in size
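Aggregates are detected as GFP objects 1–25 µm with signal 6 STDEV over background in lysates of induced PC12 cells. These carry Huntingtin exon 1 with 103 glutamines fused to GFP under an ecdysone promoter; compounds titrated.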
HTT cytoprotect = cytoprotection in Huntington HTT-Q103 PC12 cell model; PC12 HTT-Q103 induced, cytoprotection, ATP luminescence, 40 h; Potency, µM (top dose mostly 56.4 µM), most hits filed as activators; 230,000 compounds, 0.14% hits; AID 1471; also: nearly all actives have a fitted effect of over 45% in size
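ATP quantification (ATPlite) reports survival of PC12 cells in which tebufenozide, 100 nM final, switches on Htt exon 1 with 103 glutamines linked to GFP; compounds are titrated.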
ALDH1A1 block = inhibitors of human aldehyde dehydrogenase 1A1; Purified ALDH1A1, NADH fluorescence, propionaldehyde substrate; Potency, µM (titrated, usually from 75.3 µM), usual class: inhibitors; 220,000 compounds, 7.3% hits; P00352; AID 1030; active = well fitted inhibition curve with a large enough effect, not every such curve was filed as active; inconclusive = small, poorly fitted or top-dose-only effect, or another doubt; inactive = no such curve, though single readings can be large or run the other way
Target sequence (P00352 whole entry, looked up): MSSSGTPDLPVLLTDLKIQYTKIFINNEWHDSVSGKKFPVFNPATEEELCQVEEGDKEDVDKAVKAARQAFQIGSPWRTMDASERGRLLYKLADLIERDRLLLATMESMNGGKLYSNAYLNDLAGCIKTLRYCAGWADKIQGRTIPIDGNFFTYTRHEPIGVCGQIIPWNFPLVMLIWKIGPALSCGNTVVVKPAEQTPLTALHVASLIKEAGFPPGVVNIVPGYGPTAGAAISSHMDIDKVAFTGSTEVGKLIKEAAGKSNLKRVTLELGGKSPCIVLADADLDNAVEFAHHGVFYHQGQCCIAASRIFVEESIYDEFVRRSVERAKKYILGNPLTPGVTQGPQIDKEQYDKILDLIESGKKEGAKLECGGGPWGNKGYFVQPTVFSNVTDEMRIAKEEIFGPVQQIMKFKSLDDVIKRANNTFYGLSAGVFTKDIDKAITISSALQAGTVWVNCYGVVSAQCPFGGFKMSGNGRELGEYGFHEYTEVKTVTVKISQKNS
Of the large screens only hits and unclear results are named; the others gave an inactive call. Compounds with a hit are over-represented: about 11% of the library has one in this group of screens. Unless noted, calls follow the shape of the dose curve; as a rule, active = well fitted curve in the direction sought with a large enough effect; inconclusive = small, poorly fitted or top-dose-only effect, or another doubt; inactive = no such curve, though single readings can be large; an effect the other way counts as inactive or inconclusive.

CCCc1cc(C(=O)Nc2cccnc2)no1	PNC assembly inh -106
CC(=O)Nc1ccc(OCCC[n+]2ccccc2)cc1	ALDH1A1 block 2.51µM (no result: HPGD inh, PNC assembly inh)
O=C(NC(=S)Nc1ccccc1O)c1ccc(-c2ccc(Cl)cc2)o1	HttQ103 aggreg 11.2µM
Clc1ccccc1-c1ccc2ncnc(N3CCNCC3)c2c1	none (no result: HPGD inh, PNC assembly inh, HttQ103 aggreg)
CC(C)CN1C(=O)c2ccc(C(=O)Nc3ccccn3)cc2C1=O	ALDH1A1 block 1.1µM
O=C(C1=C(O)C(=O)N(CCc2ccccc2)C1c1cccnc1)c1ccco1 (stereo not given)	ALDH1A1 block 18µM
CC(=O)NCc1ccc(C(=O)CCl)s1	HttQ103 aggreg inconclusive, ALDH1A1 block 0.14µM (no result: HPGD inh, PNC assembly inh)
CC(C)CCNC(=O)c1ccc(CSCc2cccc(F)c2)o1	HPGD inh 14.1µM, ALDH1A1 block inconclusive
COCCCn1c(-c2ccc(S(=O)(=O)N3CCOCC3)cc2)csc1=Nc1ccccc1	HPGD inh inconclusive, HttQ103 aggreg inconclusive, ALDH1A1 block 14µM
COc1ccccc1CNC(=O)c1ccc(-c2ccccc2Cl)o1	HttQ103 aggreg inconclusive, ALDH1A1 block 14µM (no result: HTT cytoprotect)
Cc1ccc(NC(=O)c2cc(=O)c3ccccc3o2)cc1S(=O)(=O)N1CCCCC1	ALDH1A1 block 31.6µM (no result: HPGD inh, PNC assembly inh)
Cc1noc(NS(=O)(=O)c2ccc(NC(=O)CSc3nc4c(cc3C#N)CCCC4)cc2)c1C	HPGD inh 28.2µM, PNC assembly inh inconclusive, ALDH1A1 block 28.2µM
CCOC(=O)Cn1nnnc1C(C(C)C)N(Cc1cc2c(C)cc(C)cc2[nH]c1=O)C1CCCC1 (stereo not given)	ALDH1A1 block 3.5µM
CCC/C=C(\CCC)C(NC(=O)c1cccs1)c1ccc(C(=O)OC)cc1 (stereo not given)	none (no result: PNC assembly inh, HttQ103 aggreg)
CC1=CC(=O)c2c(O)ccc(O)c2C1=O	GoLoco inh red 25µM, ALDH1A1 block 32µM (no result: HPGD inh, PNC assembly inh)
Cn1c(=O)c2c(nc(CN3CCOCC3)n2CCc2ccccc2)n(C)c1=O	ALDH1A1 block 7.08µM
O=S(=O)(c1ccc(NC(=S)NN=C(Cc2ccccc2)Cc2ccccc2)cc1)N1CCOCC1	ALDH1A1 block 18µM (no result: HPGD inh, PNC assembly inh)
Cc1cc(NC(=O)c2cc(-c3ccco3)on2)n(-c2ccccc2)n1	ALDH1A1 block inconclusive
CC(Nc1oc(-c2ccccc2)nc1-c1ccc(C(F)(F)F)cc1)c1ccccc1 (stereo not given)	none (no result: PNC assembly inh, HttQ103 aggreg)
OCCN1CCN(C(=S)c2ccc(Cl)c(Cl)c2)CC1	HPGD inh 14µM, ALDH1A1 block inconclusive
CCNc1nc(=S)nc(NCc2ccccc2)[nH]1	none (no result: HPGD inh, PNC assembly inh)
Cc1cccc(C(=O)NC(=S)N2CCc3ccccc3C2)c1	PNC assembly inh -82, ALDH1A1 block inconclusive (no result: HTT cytoprotect)
CCOC(=O)N1CCN(C(=O)C(=O)NN)CC1	ALDH1A1 block 12.6µM (no result: HPGD inh, PNC assembly inh)
O=C1NN(c2ccc(Cl)cc2)C(=O)/C1=C\c1ccc(-c2cccc(C(=O)O)c2)o1	ALDH1A1 block inconclusive (no result: HPGD inh, PNC assembly inh)
O=C(CSc1cn(CC(=O)N2CCCCC2)c2ccccc12)NCC1CCCO1 (stereo not given)	ALDH1A1 block inconclusive (no result: HPGD inh, PNC assembly inh)
COc1ccc(OC)c(N2C(N)=NC(N)=NC23CCCC3)c1	ALDH1A1 block 22.4µM (no result: HPGD inh, GoLoco inh red)
CCCCOc1ccc(C(=O)NCC2(c3ccc(OC)cc3)CCOCC2)cc1	ALDH1A1 block inconclusive
COC(=O)c1ccc(-n2c(C)cc(C(=O)COC(=O)CNS(=O)(=O)c3ccc(C)cc3)c2C)cc1	ALDH1A1 block inconclusive
COC(=O)NC(c1ccc2c(c1)OCO2)C(C(=O)OC)C(=O)OC (stereo not given)	none (no result: PNC assembly inh, HttQ103 aggreg)
O=c1cc(-c2ccccc2)nc2nc(SCc3ccccc3)[nH]n12	PNC assembly inh inconclusive
N#CCCn1c(=O)c(-c2cccs2)nc2cnc(Oc3cccc(Cl)c3)nc21	HPGD inh inconclusive, ALDH1A1 block inconclusive (no result: PNC assembly inh, HttQ103 aggreg)
CCC/C=C(\CCC)C(NC(=O)C(C)(C)C)c1ccc(C(=O)OC)cc1 (stereo not given)	none (no result: PNC assembly inh, HttQ103 aggreg)
CCc1ccc(NC(=O)CSc2nc3ccccc3c(=O)n2CCCC(=O)NCCCN2CCOCC2)cc1	none (no result: HPGD inh, PNC assembly inh)
COc1cc(/C=C/C(=O)OCC(=O)NC(=O)NC(C)C)ccc1OCC#N	HPGD inh inconclusive, PNC assembly inh -85.1, ALDH1A1 block inconclusive
COc1ccc(/C=N/NC(=O)c2nn(-c3ccc(C)c(C)c3)c(=O)c3ccccc23)cc1	HPGD inh inconclusive, PNC assembly inh inconclusive
Cc1cc(C(=O)CN(Cc2ccc(F)cc2)S(=O)(=O)c2ccc3c(c2)OCCO3)c(C)n1C	ALDH1A1 block inconclusive
C[C@@H]1C=CCC(=O)OC[C@H](C)C(=O)OC[C@H]2O[C@H]1C=C[C@@H]2O	HTT cytoprotect inconclusive (no result: HPGD inh, GoLoco inh red, PNC assembly inh, HttQ103 aggreg)
COC(=O)N1CCC2(CC1)CN(C(=O)Nc1ccccc1)C2	none (no result: PNC assembly inh, HttQ103 aggreg)
COc1ccc(NS(=O)(=O)c2ccc3nc(COc4ccc5ccccc5c4)[nH]c3c2)cc1	PNC assembly inh inconclusive (no result: HPGD inh, GoLoco inh red)
N#CCCn1cc(/C=C/C(=O)O)c(-c2ccc(F)cc2)n1	none (no result: HPGD inh, PNC assembly inh)
CCS(=O)(=O)N1Cc2ccccc2CC1C(=O)Nc1nnc(SCc2ccc(C#N)cc2)s1 (stereo not given)	PNC assembly inh inconclusive, HttQ103 aggreg 12.6µM
COc1cc(OC)cc(-c2nc3cc(C)ccc3o2)c1	HPGD inh inconclusive, PNC assembly inh -116.6, ALDH1A1 block inconclusive
CC1(NC[C@@H](O)COc2cccc3[nH]ccc23)CCC(C(C)(C)NC(=O)CBr)CC1 (stereo not given in full)	none (no result: HPGD inh, GoLoco inh red, PNC assembly inh, HttQ103 aggreg, ALDH1A1 block)
Cc1nn(-c2ccccc2)c(C)c1C(=O)OCC(=O)c1c(N)n(CC(C)C)c(=O)n(C)c1=O	HttQ103 aggreg 5.01µM
N[C@@H](C(=O)O)c1ccc(C(=O)O)c(O)c1	HPGD inh inconclusive, ALDH1A1 block inconclusive (no result: PNC assembly inh, HttQ103 aggreg)
COc1ccccc1CNC(=O)CC(C)C	HPGD inh 25µM, HttQ103 aggreg inconclusive, HTT cytoprotect inconclusive
Cc1ccc(C)n1-c1ccc(C(=O)NCC2CCCO2)cc1 (stereo not given)	HPGD inh 8.9µM
CSc1cccc(NC(=O)N2CCCC(CNS(=O)(=O)Cc3ccccc3)C2)c1 (stereo not given)	none (no result: HPGD inh, PNC assembly inh)
COC(=O)c1c(NC(=O)c2nn(C)cc2Cl)sc2c1CCCC2	HPGD inh inconclusive, PNC assembly inh -92.3, ALDH1A1 block inconclusive
O=C(N/N=C1/C[C@@H](O)[C@@H](O)[C@@H]2[C@H]3C(=O)N(c4ccc(F)cc4F)C(=O)[C@@H]3CC[C@H]12)OCc1ccccc1	ALDH1A1 block inconclusive (no result: HPGD inh, GoLoco inh red, PNC assembly inh, HttQ103 aggreg)
O=[N+]([O-])c1ccc(NC(=S)NCCc2ccccc2)cc1	HttQ103 aggreg inconclusive, HTT cytoprotect inconclusive, ALDH1A1 block inconclusive
NC1=NC(=O)/C(=C/c2cn(CCC(=O)O)nc2-c2ccc(Cl)cc2)S1	HPGD inh 13µM
Cc1sc2nc(CN3CCOCC3)nc(NS(=O)(=O)c3ccccc3)c2c1C	ALDH1A1 block inconclusive
O=C(c1cccc(F)c1)N1CCc2ccccc2C1	HPGD inh 5µM, ALDH1A1 block 14µM
CCc1ccc(OCC(=O)N(C)C2CCS(=O)(=O)C2)cc1 (stereo not given)	HttQ103 aggreg inconclusive
NC(=O)COc1ccc(=O)n(-c2ccccc2)n1	ALDH1A1 block inconclusive
Cc1cc(C)cc(OCC(=O)NCC2CCCO2)c1 (stereo not given)	HPGD inh 16µM
